Residual activity data for one molecule are collected here from ChEMBL document CHEMBL2218924, “A broad activity screen in support of a chemogenomic map for kinase signalling research and drug discovery” (Biochem J, 2013).

The target in assay [1] is Tyrosine-protein kinase SYK (Homo sapiens) (UniProt P43405). The settings on record: at 10 µM.
Assay [2] deals with T1, Mitogen-activated protein kinase kinase kinase 7 (Homo sapiens) (UniProt O43318).
T1 sequence (whole entry): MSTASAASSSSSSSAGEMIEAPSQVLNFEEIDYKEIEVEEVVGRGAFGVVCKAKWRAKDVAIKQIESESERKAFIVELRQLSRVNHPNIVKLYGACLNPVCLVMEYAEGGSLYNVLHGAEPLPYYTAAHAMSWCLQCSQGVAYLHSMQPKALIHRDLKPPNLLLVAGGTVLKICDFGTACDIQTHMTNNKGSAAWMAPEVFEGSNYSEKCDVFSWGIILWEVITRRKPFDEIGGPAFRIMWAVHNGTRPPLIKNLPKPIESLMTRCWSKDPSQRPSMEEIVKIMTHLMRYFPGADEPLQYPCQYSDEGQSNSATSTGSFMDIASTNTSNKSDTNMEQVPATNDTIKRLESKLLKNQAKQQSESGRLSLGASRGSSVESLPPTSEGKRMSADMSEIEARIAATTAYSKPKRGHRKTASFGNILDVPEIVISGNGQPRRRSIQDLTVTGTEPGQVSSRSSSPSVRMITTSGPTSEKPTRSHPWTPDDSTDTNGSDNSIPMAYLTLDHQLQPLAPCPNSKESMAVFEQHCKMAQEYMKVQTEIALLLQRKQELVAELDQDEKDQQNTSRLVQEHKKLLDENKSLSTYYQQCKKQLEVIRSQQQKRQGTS
The settings on record: at 1 µM.

Assay [3] deals with T1, Mitogen-activated protein kinase kinase kinase 7 (Homo sapiens). The settings on record: at 10 µM.
Assay [4] concerns the target T2, Serine/threonine-protein kinase TAO1 (Homo sapiens) (UniProt Q7L7X3).
T2 sequence (whole entry): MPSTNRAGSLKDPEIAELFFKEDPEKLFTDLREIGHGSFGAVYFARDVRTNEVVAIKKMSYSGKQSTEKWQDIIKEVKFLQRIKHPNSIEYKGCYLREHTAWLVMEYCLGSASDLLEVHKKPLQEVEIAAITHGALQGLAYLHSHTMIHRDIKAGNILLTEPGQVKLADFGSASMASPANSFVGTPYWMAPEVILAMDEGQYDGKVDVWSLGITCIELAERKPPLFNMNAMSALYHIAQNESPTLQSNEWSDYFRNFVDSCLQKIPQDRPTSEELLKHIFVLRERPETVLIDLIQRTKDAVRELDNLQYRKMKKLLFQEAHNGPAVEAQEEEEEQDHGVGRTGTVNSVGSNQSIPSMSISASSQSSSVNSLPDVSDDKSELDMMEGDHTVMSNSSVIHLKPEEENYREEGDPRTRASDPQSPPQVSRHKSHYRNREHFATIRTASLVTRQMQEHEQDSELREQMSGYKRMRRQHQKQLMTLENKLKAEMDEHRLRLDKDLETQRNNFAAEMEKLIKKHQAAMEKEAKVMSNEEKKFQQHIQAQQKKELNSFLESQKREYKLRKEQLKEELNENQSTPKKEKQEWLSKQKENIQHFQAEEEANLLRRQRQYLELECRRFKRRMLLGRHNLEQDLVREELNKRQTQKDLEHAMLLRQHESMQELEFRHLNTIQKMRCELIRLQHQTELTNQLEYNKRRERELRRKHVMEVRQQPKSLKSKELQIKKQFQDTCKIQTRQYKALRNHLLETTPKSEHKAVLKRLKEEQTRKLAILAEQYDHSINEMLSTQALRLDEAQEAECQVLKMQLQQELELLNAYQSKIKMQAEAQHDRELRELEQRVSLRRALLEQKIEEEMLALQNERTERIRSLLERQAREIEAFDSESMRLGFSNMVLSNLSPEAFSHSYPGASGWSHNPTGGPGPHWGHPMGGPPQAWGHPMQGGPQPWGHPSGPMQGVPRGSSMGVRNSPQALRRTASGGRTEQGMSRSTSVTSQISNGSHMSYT
The settings on record: at 1 µM.

Assay [5] deals with T2, Serine/threonine-protein kinase TAO1 (Homo sapiens). As to conditions: at 10 µM.
Assay [6] deals with T3, Serine/threonine-protein kinase TAO2 (Homo sapiens) (UniProt Q9UL54).
T3 sequence (whole entry): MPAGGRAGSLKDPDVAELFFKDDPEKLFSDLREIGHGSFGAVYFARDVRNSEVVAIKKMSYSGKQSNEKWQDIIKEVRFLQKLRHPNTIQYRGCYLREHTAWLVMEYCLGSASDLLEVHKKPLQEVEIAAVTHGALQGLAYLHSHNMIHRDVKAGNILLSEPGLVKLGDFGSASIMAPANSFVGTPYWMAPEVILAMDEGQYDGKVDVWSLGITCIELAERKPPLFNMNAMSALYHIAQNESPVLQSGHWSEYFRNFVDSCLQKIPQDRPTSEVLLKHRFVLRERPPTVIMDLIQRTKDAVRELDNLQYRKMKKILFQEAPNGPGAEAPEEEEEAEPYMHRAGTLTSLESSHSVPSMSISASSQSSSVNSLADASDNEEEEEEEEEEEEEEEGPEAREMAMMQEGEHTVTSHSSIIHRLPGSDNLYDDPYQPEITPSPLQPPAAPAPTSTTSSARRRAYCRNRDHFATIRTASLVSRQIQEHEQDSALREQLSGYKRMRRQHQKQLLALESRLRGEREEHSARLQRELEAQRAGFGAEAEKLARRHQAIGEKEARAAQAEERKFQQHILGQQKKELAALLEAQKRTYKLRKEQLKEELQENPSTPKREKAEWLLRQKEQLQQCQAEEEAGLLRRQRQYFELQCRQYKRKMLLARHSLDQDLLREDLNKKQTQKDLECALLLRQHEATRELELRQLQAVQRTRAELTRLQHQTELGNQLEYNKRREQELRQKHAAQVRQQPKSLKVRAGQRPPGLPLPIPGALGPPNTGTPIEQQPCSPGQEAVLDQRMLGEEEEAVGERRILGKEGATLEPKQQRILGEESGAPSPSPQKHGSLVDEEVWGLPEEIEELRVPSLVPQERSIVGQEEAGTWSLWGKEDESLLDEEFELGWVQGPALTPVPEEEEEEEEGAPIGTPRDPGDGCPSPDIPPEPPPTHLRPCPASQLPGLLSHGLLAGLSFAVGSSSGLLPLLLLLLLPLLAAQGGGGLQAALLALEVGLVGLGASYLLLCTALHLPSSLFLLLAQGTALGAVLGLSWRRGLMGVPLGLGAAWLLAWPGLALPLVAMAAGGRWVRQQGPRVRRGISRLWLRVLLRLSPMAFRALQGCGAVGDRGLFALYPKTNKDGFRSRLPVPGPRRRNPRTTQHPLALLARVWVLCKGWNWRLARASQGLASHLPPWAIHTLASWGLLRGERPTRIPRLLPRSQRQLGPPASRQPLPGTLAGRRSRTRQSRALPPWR
The settings on record: at 1 µM.

The target in assay [7] is T3, Serine/threonine-protein kinase TAO2 (Homo sapiens). The settings on record: at 10 µM.
Assay [8] addresses T4, Serine/threonine-protein kinase TAO3 (Homo sapiens) (UniProt Q9H2K8).
T4 sequence (whole entry): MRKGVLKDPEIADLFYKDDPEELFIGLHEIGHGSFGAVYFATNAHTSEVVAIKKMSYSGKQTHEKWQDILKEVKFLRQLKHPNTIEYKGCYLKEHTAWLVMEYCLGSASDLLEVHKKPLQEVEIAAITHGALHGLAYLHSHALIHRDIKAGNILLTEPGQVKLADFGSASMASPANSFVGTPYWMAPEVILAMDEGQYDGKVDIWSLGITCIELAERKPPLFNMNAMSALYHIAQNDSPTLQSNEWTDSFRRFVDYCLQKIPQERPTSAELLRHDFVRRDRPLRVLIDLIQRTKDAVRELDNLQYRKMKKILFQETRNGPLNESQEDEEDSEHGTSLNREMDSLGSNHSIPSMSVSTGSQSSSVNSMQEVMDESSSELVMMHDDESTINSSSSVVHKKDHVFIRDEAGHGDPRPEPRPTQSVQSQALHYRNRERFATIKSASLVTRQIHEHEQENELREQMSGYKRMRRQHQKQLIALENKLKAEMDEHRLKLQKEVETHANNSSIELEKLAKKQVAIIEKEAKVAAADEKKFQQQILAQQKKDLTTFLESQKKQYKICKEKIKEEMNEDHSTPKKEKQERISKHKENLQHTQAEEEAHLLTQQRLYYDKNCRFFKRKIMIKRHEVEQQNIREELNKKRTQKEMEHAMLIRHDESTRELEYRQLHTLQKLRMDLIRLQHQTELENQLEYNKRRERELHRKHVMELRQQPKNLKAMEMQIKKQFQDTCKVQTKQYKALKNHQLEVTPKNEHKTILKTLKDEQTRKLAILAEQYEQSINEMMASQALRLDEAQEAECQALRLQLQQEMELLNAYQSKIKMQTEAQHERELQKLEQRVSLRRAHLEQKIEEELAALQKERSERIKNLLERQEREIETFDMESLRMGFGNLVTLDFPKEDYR
As to conditions: at 1 µM.

Assay [9] concerns the target T4, Serine/threonine-protein kinase TAO3 (Homo sapiens). As to conditions: at 10 µM.
Assay [10] addresses T5, Serine/threonine-protein kinase TBK1 (Homo sapiens) (UniProt Q9UHD2).
T5 sequence (whole entry): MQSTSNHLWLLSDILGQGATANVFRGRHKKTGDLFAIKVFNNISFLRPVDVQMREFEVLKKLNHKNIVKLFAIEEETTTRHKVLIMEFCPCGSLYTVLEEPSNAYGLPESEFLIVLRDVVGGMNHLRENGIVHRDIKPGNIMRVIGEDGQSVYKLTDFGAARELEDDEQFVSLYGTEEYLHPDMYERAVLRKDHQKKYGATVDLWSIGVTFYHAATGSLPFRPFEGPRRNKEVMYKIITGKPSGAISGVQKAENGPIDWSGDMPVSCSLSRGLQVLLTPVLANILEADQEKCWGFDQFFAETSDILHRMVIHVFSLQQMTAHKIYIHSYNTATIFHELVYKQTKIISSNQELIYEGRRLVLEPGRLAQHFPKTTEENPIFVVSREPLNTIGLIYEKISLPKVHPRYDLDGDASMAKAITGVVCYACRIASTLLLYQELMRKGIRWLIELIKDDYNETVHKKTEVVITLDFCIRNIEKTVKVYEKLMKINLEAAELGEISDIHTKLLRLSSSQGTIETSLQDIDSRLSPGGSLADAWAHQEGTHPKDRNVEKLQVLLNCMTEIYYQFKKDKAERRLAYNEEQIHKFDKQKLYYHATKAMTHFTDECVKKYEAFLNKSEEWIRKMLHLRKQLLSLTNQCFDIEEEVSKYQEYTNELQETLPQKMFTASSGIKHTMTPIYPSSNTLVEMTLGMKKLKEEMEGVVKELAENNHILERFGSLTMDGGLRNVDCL
As to conditions: at 1 µM.

As for `CNc1cc2c(Nc3cccc(Br)c3)ncnc2cn1`, the residual activity in assay [1] is 90%; in assay [2], 91%; in assay [3], 90%; in [4], 100%; in [5] it was 81%; in assay [6] it was 110%. In addition, the residual activity turned out to be 75% in assay [7], 95% in assay [8], 90% in assay [9] and 79% in assay [10].
